Each structure is given as a SMILES string. About 2,100 (0.62%) of roughly 340,000 compounds were called active.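 Rule for the calls: active = first-screen hits whose inhibition reached a set limit at any dose in the follow-up dose series; inconclusive = inhibition above the set first-screen limit but never retested; inactive = the rest.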 Only a sample is shown. Measured potencies and affinities stand elsewhere.

This assay deals with Rac GTPase-activating protein 1 (Homo sapiens) (UniProt Q9H0H5). As to the kind of experiment: blockers of MgcRacGAP-driven Rac1 GTP hydrolysis – biochemical, ADP Hunter fluorescence, primary and confirmatory, confirmation (AID 624330).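 Note: fluorescence reports GDP produced by GAP-driven GTP hydrolysis.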 Conditions: MgcRacGAP-stimulated Rac1 GTP hydrolysis, at 30 µM, stronger effect = higher value, GST-tagged Rac1 F28L mutant substrate.
Chain of Rac GTPase-activating protein 1 (Homo sapiens) (Q9H0H5 whole entry, looked up): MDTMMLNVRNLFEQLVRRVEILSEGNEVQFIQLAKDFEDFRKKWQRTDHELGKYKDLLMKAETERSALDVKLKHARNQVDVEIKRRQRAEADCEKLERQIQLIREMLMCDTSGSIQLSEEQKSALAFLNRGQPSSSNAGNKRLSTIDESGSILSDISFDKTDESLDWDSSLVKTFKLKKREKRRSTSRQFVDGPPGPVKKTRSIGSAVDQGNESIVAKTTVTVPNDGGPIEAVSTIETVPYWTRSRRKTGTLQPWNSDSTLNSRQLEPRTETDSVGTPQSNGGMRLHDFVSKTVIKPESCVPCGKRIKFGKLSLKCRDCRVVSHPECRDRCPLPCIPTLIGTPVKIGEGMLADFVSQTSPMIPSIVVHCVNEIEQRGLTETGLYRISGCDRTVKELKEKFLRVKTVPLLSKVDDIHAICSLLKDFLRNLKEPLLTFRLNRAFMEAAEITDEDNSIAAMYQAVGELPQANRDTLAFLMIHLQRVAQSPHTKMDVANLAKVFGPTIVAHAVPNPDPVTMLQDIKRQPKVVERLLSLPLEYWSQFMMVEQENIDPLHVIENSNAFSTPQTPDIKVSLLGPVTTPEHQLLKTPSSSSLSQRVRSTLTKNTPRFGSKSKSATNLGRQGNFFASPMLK
For orientation: inhibition means the relative decrease from the control value, in per cent. `COC(=O)C(CC(=O)c1ccc(C)cc1)n1cccn1` (stereo not drawn): the inhibition was 11.3% (inactive). As for `CCOC(=O)c1cnc2ccccc2c1Nc1cccc(C(=O)O)c1`, the inhibition is -0.21% (inactive). With `CCSc1nnc(NC(=O)[C@H](C)NC(=O)c2ccccc2Cl)s1` the figure was 9.72% (inactive). To `CCC(=O)Nc1ccc(NC(=S)Nc2ccccc2)cc1` belongs 8.45% (inactive); to `CCC(=O)Nc1ccc(C(=O)c2ccccc2)cc1`, 10.1% (inactive). Turning to `CC(C)C1N=C2c3ccccc3N=C(SCC#N)N2C1=O` (stereo not drawn), the inhibition is 10.5% (inactive).

Consider `CC(C)C1N=C2c3ccccc3N=C(SCC(=O)NCCc3ccc(S(N)(=O)=O)cc3)N2C1=O` (stereo not drawn), for which the inhibition is 1.59% (inactive).

Turning to `COc1ccc(Cl)cc1NC(=O)C1Cc2cc(S(=O)(=O)N3CCCC3)ccc2N1C(C)=O` (stereo not drawn), the inhibition is 2.38% (inactive). To `COc1ccc(CCNC(=O)COC(=O)CCC(=O)c2cccs2)cc1OC` belongs 3.28% (inactive). Turning to `COc1cccc(S(=O)(=O)NCc2ccc(C(=O)NCc3ccco3)cc2)c1`, the inhibition was 13.6% (inactive).

Regarding `Cc1ccc(Cl)cc1NC(=S)N1CCC(c2ccccc2)C1` (stereo not drawn), the inhibition is 7.04% (inactive).

Turning to `COc1ccc(CN2CCC(N3CC(C)OC(C)C3)CC2)c(OC)c1` (stereo not drawn), the inhibition was 29.1% (inactive).

`COc1ccc(OC)c(CN2CCN(Cc3cc(OC)c(OC)c(OC)c3)CC2)c1`: the inhibition was -7.74% (inactive). With `COc1ccc(CN2CCN(c3ccc(F)cc3)CC2)c(OC)c1OC` the figure was 8.37% (inactive); with `COc1ccc2oc(=O)cc(CN3CCN(Cc4ccc(OC)c(OC)c4OC)CC3)c2c1`, 11.2% (inactive); with `COc1ccc(OC)c(CN2CCN(c3ccccc3OC)CC2)c1`, 19.8% (inactive). As for `COc1ccccc1N1CCN(Cc2ccc(OC)c(OC)c2OC)CC1`, the inhibition is 28.2% (inactive). To `COc1ccc(CN2CCC(n3nccc3NC(=O)C3CC3)CC2)c(OC)c1OC` belongs 8.32% (inactive); to `COc1ccc(OC)c(CN2CCSCC2)c1`, 36.4% (inactive). As for `O=C(c1ccccc1F)N1CCN(c2ccc([N+](=O)[O-])c(NCC3CCCO3)c2)CC1` (stereo not drawn), the inhibition was 11.1% (inactive). To `COc1ccc(CCNC(=O)C2CCCN2C(=O)Nc2ccc(F)cc2)cc1OC` (stereo not drawn) belongs 7.58% (inactive). Consider `O=C(CSc1nnc(NC(=O)C2CC(=O)N(c3ccccc3)C2)s1)NCC1CCCO1` (stereo not drawn), for which the inhibition was 8.28% (inactive). For the molecule `CN(Cc1ccccc1)c1ncc(C=O)s1`, the inhibition was 11.2% (inactive).

Regarding `CCCCC(=O)Nc1ccccc1CC`, the inhibition was 7.96% (inactive).

Take `C=CCN1C(=O)CS/C1=N\N=C\c1cccc([N+](=O)[O-])c1`: the inhibition is 5.94% (inactive).

With `CCCCNS(=O)(=O)c1ccc2nc(SCC(=O)Nc3ccccc3Cl)[nH]c2c1`, the inhibition was 9.77% (inactive). With `CCOc1ccc(NC(=S)N2CCN(C/C=C/c3ccccc3)CC2)cc1`, the inhibition was 6.87% (inactive).

As for `Cn1c(=O)n(C)c2cc(NC(=O)CSc3ccccc3)ccc21`, the inhibition is 6.1% (inactive). In the case of `Clc1ccc(OCCCCCN2CCOCC2)cc1`, the inhibition was -5.93% (inactive). With `COc1ccc(CN2CCN(C(=O)c3ccccc3F)CC2)c(OC)c1OC` the figure was -1.41% (inactive).

Consider `CSc1ccc(CN2CCC(Cc3ccccc3)CC2)cc1`, for which the inhibition is 15% (inactive). As to `CSc1ccc(CN2CCC(N3CCC(C(=O)NC4CC4)CC3)CC2)cc1`, the inhibition was -3.51% (inactive).

Take `CCOC(=O)Cc1csc(NC(=O)c2c(C)noc2C)n1`: the inhibition is 7.91% (inactive).

As for `CCC1=C2CC[C@H]3C(=O)N(C)C(=O)[C@H]3[C@H]2[C@@]2(Cc3ccccc3)C(=NCCOC)OC(=O)N2C1=O`, the inhibition was 10.6% (inactive). In the case of `C/C(=N\NC(=O)c1nnn(-c2nonc2N)c1CN1CCCCCC1)c1ccc(Br)cc1`, the inhibition is -3.03% (inactive). As for `CC(Oc1ccc(F)cc1)C(=O)N(Cc1ccccc1)c1c(N)n(Cc2ccccc2)c(=O)[nH]c1=O` (stereo not drawn), the inhibition is 3.15% (inactive). To `CCOC(=O)Nc1ccc(C(N)=O)cc1` belongs 10% (inactive). With `CCOC(=O)Nc1ccc(Oc2ccccc2)cc1` the figure was 1.24% (inactive). To `Cc1ccccc1NC(=O)COc1coc(CN2CCN(Cc3ccccc3)CC2)cc1=O` belongs 3.8% (inactive); to `N#Cc1ccc(-c2ccccc2)nc1Sc1ccc(F)cc1`, 3.11% (inactive); to `Cc1c(/C=N\NC(=O)C2(C)CC2(Cl)Cl)cnn1C` (stereo not drawn), 2.13% (inactive).

Take `CC(=O)Oc1ccc(/C=C2/C(=O)N(c3ccccc3)N=C2C)cc1`: the inhibition was 25% (inactive).

For `CCOc1cc(/C=C2/C(=O)N(c3ccccc3)N=C2C)ccc1OC(=O)c1cccs1`, the inhibition is 15.2% (inactive). Turning to `COc1ccc(C(=O)c2coc3ccc(O)c(CN4CCCC4)c23)cc1`, the inhibition is 8.22% (inactive).

With `CN1C2CCC1/C(=C\c1ccccc1F)C(=O)/C2=C/c1ccccc1F`, the inhibition is 7.33% (inactive). With `CN1C2CCC1/C(=C\c1ccccc1)C(=O)/C2=C\c1ccccc1` the figure was 12.8% (inactive); with `Cc1ccc(S(=O)(=O)N2CCCCC2)cc1NC(=O)c1c(-c2ccccc2)noc1C`, 0.74% (inactive).

As to `O=C(COC(=O)C1CCCCC1)Nc1ccc(S(=O)(=O)N2CCOCC2)cc1`, the inhibition was -2.69% (inactive). Consider `CCCC(c1nnnn1CCOC)N(Cc1cc2cc(C)c(C)cc2[nH]c1=O)CC1CCCO1` (stereo not drawn), for which the inhibition is 1.47% (inactive).

Take `COc1cc(Br)c(CN2CCCN(C)CC2)cc1OC`: the inhibition is 5.08% (inactive). Regarding `COc1cc(OC)c(CN2CCCCCCC2)cc1Br`, the inhibition was 14.3% (inactive). With `COc1ccc(CN2CCSCC2)c(OC)c1C` the figure was 28.9% (inactive); with `COc1ccc(CN2CCCCCC2)c(C)c1C`, 11.4% (inactive). To `CC(=O)N1CCSc2ccc(S(=O)(=O)Nc3ccc(C)cc3)cc21` belongs 8.81% (inactive); to `CC(C(=O)Nc1ccccc1-c1ccccc1)N1CCCCC1` (stereo not drawn), 0.68% (inactive). With `CN1CCN(C(=O)CCC(=O)c2ccc(F)cc2)CC1` the figure was 7.21% (inactive). As for `COc1ccc(NC(=O)c2ccc3c(c2)C(=O)N(Cc2cccnc2)C3=O)cc1`, the inhibition was 9.43% (inactive). To `COc1ccc(CN2C(=O)c3ccccc3C2=O)cc1` belongs -0.09% (inactive); to `CC1S/C(=N/N=C/c2cccs2)NC1=O` (stereo not drawn), -9.62% (inactive). To `O=[N+]([O-])c1ccccc1Nc1ccccc1` belongs 5.61% (inactive); to `O=[N+]([O-])c1ccccc1Nc1ccccc1[N+](=O)[O-]`, -9.22% (inactive); to `Nc1cc([N+](=O)[O-])ccc1Nc1ccccc1`, 15.2% (inactive). Consider `Nc1ccc(Nc2ccc([N+](=O)[O-])cc2[N+](=O)[O-])cc1`, for which the inhibition was 25.4% (inactive).

The values are drawn from PubChem BioAssay AID624330 (Southern Research Specialized Biocontainment Screening …, 2012).
